Apoferritin bind: candidate novel general anesthetic via apoferritin binding; apoferritin/1-aminoanthracene competitive binding, fluorescence; Potency, µM (titrated, usually from 77.5 µM), for inactives: top-dose activity change, negative = displacement, usual class: inhibitors; hit rate 0.074% among 350,000; also: potency is read from the fitted curve at half-maximal effect; nearly all actives have a fitted effect of over 20% in size
Target sequence (P02791 2-175 limits assumed): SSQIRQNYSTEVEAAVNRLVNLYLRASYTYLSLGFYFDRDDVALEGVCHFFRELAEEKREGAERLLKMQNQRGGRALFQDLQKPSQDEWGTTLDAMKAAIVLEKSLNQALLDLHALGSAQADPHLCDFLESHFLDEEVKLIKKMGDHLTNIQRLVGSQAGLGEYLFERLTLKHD
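10 uM apoferritin + 50% sat. 1-AMA, PBS; cpd 10 min RT; Ex380/Em535 endpoint; normalized to free probe vs complex; 4-param Hill fit; propofol titration as pos. ctrl.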
CtBP-E1A blk: inhibitors of CtBP/E1A interaction; AlphaScreen GST-E1A/His-CtBP binding, 1536-well; hits give low values; activity change, % (no concentration beside the values); hit rate 0.49% among 340,000; AID 651724; in the data active = activity change below about -65%; inconclusive = mostly about -30% to -63%
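GST-E1A and His-tagged CtBP (125 nM each as 5X stock) were preincubated with pin-transferred compound for 2 h at 37 °C in the dark, then glutathione donor and nickel acceptor beads were added for 1 h before AlphaScreen reading.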
Eya2 inh: inhibitors of human Eya2 phosphatase activity | O00167 | recombinant Eya2, OMFP fluorescence dephosphorylation (OMFP is methylfluorescein phosphate) | Potency, µM (titrated, usually from 76.9 µM), for the others: top-dose activity, negative = inhibition, usual class: inhibitors | hit rate 0.006% among 330,000 | AID 488837; also: potency is read from the fitted curve at half-maximal effect
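Eya2 protein (added as 0.2 uM solution) was preincubated with compound for 10 min at ambient temperature in 50 mM HEPES pH 7.5, 50 mM NaCl, 5 uM MgCl2, 0.05% BSA, 1 mM DTT. OMFP (added at 50 uM) then reacted 10 min; fluorescence read at 485/525 nm.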
Six1-Eya2 blk: Six1/Eya2 interaction inhibition; hit rate 0.56% among 360,000; AlphaScreen GST-Six1/His-Eya2 binding, biochemical; hits give low values; activity change, % (concentration not given with the values); AID 651725; in the data active = activity change below about -65%; inconclusive = mostly about -30% to -63%
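AlphaScreen with GST-Six1 and His-Eya2 (5X mix: 250 nM and 500 nM), glutathione donor and nickel acceptor beads; buffer 50 mM Tris pH 8.0, 300 mM NaCl, 1 mM TCEP; 1 h at 37 C in the dark.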
GALK inhibitor: inhibitors of human galactokinase | Purified GALK, Kinase-Glo residual ATP luminescence | hit rate 0.007% among 270,000 | Potency, µM (series often up to 57.5 µM), inactives show at the highest dose activity change, negative = inhibition, actives largely listed as inhibitors | P51570; also: potency is read from the fitted curve at half-maximal effect
Target sequence (P51570 whole entry, looked up): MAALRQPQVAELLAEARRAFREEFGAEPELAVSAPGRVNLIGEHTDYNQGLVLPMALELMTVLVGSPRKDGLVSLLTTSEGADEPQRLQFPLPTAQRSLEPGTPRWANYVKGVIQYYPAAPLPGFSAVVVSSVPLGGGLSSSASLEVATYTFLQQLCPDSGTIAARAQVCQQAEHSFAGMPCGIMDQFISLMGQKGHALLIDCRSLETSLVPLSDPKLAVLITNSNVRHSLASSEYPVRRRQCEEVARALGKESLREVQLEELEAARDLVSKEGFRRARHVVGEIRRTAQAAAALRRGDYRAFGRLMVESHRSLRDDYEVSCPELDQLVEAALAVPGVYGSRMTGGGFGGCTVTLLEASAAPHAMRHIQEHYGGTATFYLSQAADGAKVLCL
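Luminescence from leftover ATP (Ultra-Glo luciferase/luciferin) served as read-out after a 1 h room-temperature reaction of 5 nM GALK with 35 uM ATP and 100 uM galactose.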
JMJD2E inh: JMJD2E (human) inhibition; Potency, µM (top dose mostly 57.1 µM), inactives show top-dose activity change, negative = inhibition, most hits filed as inhibitors; hit rate 1.6% among 230,000; JMJD2E catalytic domain, FDH-coupled NADH fluorescence (FDH is formaldehyde dehydrogenase); B2RXH2; active = well fitted inhibition curve with a large enough effect, not every such curve was filed as active; inconclusive = small, poorly fitted or top-dose-only effect, or another doubt; inactive = no such curve, though single readings can be large or run the other way;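 also: potency is read from the fitted curve at half-maximal effect; 0% = wells with enzyme and -100% = buffer wells without enzyme; nearly all actives have a fitted effect of over 50% in size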
Numbers without * were called inactive; ? = inconclusive; / = no result shown; [ ] = another dose, or the depositor's remark. The full list was thinned out, with hits kept by preference. Unless noted, calls follow the shape of the dose curve; as a rule, active = well fitted curve in the direction sought with a large enough effect; inconclusive = small, poorly fitted or top-dose-only effect, or another doubt; inactive = no such curve, though single readings can be large; an effect the other way counts as inactive or inconclusive. Unless noted, % is scaled to controls: 0 for no effect and ±100 for the full control effect.

SMILES	Apoferritin bind	CtBP-E1A blk	Eya2 inh	Six1-Eya2 blk	GALK inhibitor	JMJD2E inh
O=C(Cc1n[nH]c(=O)[nH]c1=O)N/N=C/c1c(O)ccc2ccccc12	-12%	-68*	7%	-87*	1%	3%
CCOC(=O)c1ccc(CN(Cc2ccc(F)cc2)S(=O)(=O)c2ccc(F)c(C(=O)Nc3ccccc3C(F)(F)F)c2)cc1	-10%	/	/	/	/	/
O=C(CCn1c(=O)c2cccn2c2cccnc21)NCc1ccc(Cl)cc1	-3%	/	/	/	/	/
Cc1ccc(C(=O)N/N=C\C=C\c2ccc(Br)cc2)cn1	-6%	/	?	1	0%	-14%
Cc1cc(C(=O)OCC(=O)NC2CCCC2)c2ccccc2n1	/	7	21%	7	/	/
NC(CCc1ccccc1)c1csc(Nc2ccccn2)n1 (stereo not given)	/	-83*	/	-73*	/	/
N#CC(c1ccccc1)c1ccc2c(C(F)(F)F)cc(C(F)(F)F)nc2n1 (stereo not given)	?	-66*	-4%	-75*	4%	-1%
CC/C=C\C/C=C\C/C=C\C/C=C\C=C\C(O)CCCC(=O)O (stereo not given)	/	/	/	/	/	-1%
COc1cc([C@@H]2Oc3cc([C@H]4Oc5cc(O)cc(O)c5C(=O)[C@H]4O)ccc3O[C@H]2CO)ccc1O	/	/	/	/	/	28µM*
COc1cc(/C=C2/SC(=S)N(CCC(=O)N3CCN(C)CC3)C2=O)cc(OC)c1OC	/	-3	/	1	/	/
O=c1cc[nH]c2c1ccc1c(=O)cc[nH]c12	7%	-86*	0%	-75*	-2%	/
COc1cc2[nH]c(=S)nc(NCc3cccs3)c2cc1OC	?	-90*	2%	-84*	10%	4%
CN(C)c1ccc(CNC(=O)C2CCN(S(=O)(=O)c3cn(C)cn3)CC2)cc1	57%	/	/	/	/	/
CCOC(=O)C1CCCN(C2=C(NS(=O)(=O)c3ccc(Br)cc3)C(=O)c3ccccc3C2=O)C1 (stereo not given)	-20%	/	-23%	-71*	2%	/
O=C1NCCCC1C(=O)N/N=C/c1ccccc1[N+](=O)[O-] (stereo not given)	2%	-1	12%	-5	8%	12%
Cc1[nH]c2ccccc2c1CN1CCN(c2ccccn2)CC1	3%	-13	-6%	-7	-4%	-1%
Cc1ccc2c(c1)c1nnc(SCC(=O)N3CCCc4ccccc43)nc1n2CC(=O)O	?	-88*	0%	-78*	11%	9%
CCOc1cccc(C(=O)N(Cc2ccc(C(C)C)cc2)C2CCS(=O)(=O)C2)c1 (stereo not given)	-12%	/	/	/	/	/
NC(=O)c1ccc2c(=O)n3c(-c4cc(Cl)c(N)c(Cl)c4)csc3nc2c1	-13%	-76*	-7%	-75*	-1%	?
CCOC(=O)c1nnn(-c2ccccc2)c1C	-1%	-21	-5%	-9	0%	8%
N[C@@H](Cc1ccc(O)c(O)c1)C(=O)O	7%[29.3 µM]	-25	-3%	?	/	13µM*
Cc1ccc(C(=O)c2sc3nc4c(cc3c2N)CCC4)cc1	1%	-5	4%	3	-2%	5%
Cc1cc(/C=N/n2c(COc3ccccc3C)nc3ccccc3c2=O)c(O)c([N+](=O)[O-])c1	71%	-73*	8%	-68*	0%	-1%
CCOc1ccc(C(=O)NCc2ccc3c(c2)CCN3C(=O)c2ccc(C)cc2)cc1OCC	7%	/	/	/	/	/
Cc1cc(Nc2cccc(C(F)(F)F)c2)nc2ccc(NC(=O)c3cccc(Cl)c3)cc12	98%	/	/	/	/	/
SMILES	Apoferritin bind	CtBP-E1A blk	Eya2 inh	Six1-Eya2 blk	GALK inhibitor	JMJD2E inh
CCOc1nc(-c2ccc(C)cc2)ccc1-c1noc(-c2cccnc2)n1	-2%	/	-3%	/	1%	4.5µM*
COc1cccc(/C=N\NC(=O)Cn2nnc3ccccc32)c1O	?	-93*	-2%	-93*	-3%	28µM*
C[C@@H](C(=O)O)c1ccc(C(=O)c2ccccc2)s1	4%[29.3 µM]	/	/	/	/	-2%[25.5 µM]
Cc1c(C(=O)Nc2ccccc2F)sc2ncnc(N(C)C3CCCCC3)c12	9%	/	/	/	/	/
CCCCCCCCCCS(=O)(=O)N/N=C/c1ccc([N+](=O)[O-])cc1	20µM*	-9	-11%	-18	-7%	-20%
CC[n+]1c(/C=C2/C=C(C)CC(C)C2)sc2ccccc21 (stereo not given)	-14%	1	-3%	3	5%	22µM*
COC(=O)N/N=C/c1cc(C)n(-c2ccc(Br)cc2)c1C	-14%	-5	-1%	-2	-1%	25µM*
O=C(N/N=C/c1cc(Br)ccc1O)c1cccc(N2CCCC2=O)c1	-10%	-67*	-1%	-78*	1%	28µM*
O=C(Cc1csc(N2CCOCC2)n1)N/N=C/c1ccc(O)c(O)c1O	-20%	?	-4%	-73*	6%	8.9µM*
COc1ccc(C(=O)NC(=S)NNC(=O)c2ccccc2C)cc1	/	-12	/	-21	/	/
O=C(O)Cc1cccc(=O)c(O)c1C(=O)O	/	?	/	-73*	/	/
O=C(Cl)CCCCCCCC(=O)Cl	-5%	/	/	/	/	/
CCc1nc(Nc2ccc(F)c(Cl)c2)c2c3c(sc2n1)CCCC3	4%	/	/	/	/	/
CN(C)c1ccc(N=Nc2cccc(F)c2)cc1	1%	-67*	2%	-78*	2%	/
Cc1ccc(C(C)C)n1C(=O)OC(C)(C)C	-2%[15.3 µM]	/	/	/	/	/
CCOc1cc(N2CCOCC2)c(OCC)cc1NC(=O)CN1CCCC1	-5%	-8	2%	5	0%	25µM*
Cc1nnc(SCC2=C(C(=O)O)N3C(=O)C(NC(=O)Cn4cnnn4)[C@@H]3SC2)s1 (stereo not given in full)	5%	/	/	/	/	-4%
COc1cccc(C(=O)NC(=O)Nc2ccc(-n3nc(C(F)(F)F)cc3C(F)(F)F)cc2)c1	-3%	/	/	/	/	/
Cc1cc2c(N=O)c(NO)ccc2[nH]1	-5%	-11	4%	-3	0%	11µM*
CCN1C(=NCCc2c[nH]c3ccccc23)N[C@@H](c2ccccc2)C(C(=O)OC)=C1C	-15%	/	7%	/	/	/
CCC1CCCCN1S(=O)(=O)c1ccc(NC(=O)c2cccs2)cc1 (stereo not given)	-18%	-13	2%	-3	-5%	-11%
N#Cc1nc(COc2ccccc2F)oc1NCCCn1ccnc1	-14%	-75*	14%	?	-1%	14%
CCCCCCCCCCCCC/C=C/[C@@H](O)[C@H](CO)NC(=O)CCCCCCC	-7%	/	/	/	/	-24%
Cc1c(CN(C)C)c2c(n1Cc1ccccc1)C(=O)c1ccc(Br)cc1-2	?	?	3%	-65*	-2%	-1%
